Assay results from PubChem BioAssay (EPA / NIEHS).
Calls of active or inactive are those of the source. The calls were made as follows: active = hit-call score of the fitted dose curve at least 0.9, where 1 is the maximum; inactive = score below 0.9.

Assay: Tanguay_ZF_120hpf_TCHR: Oregon State University Tanguay Lab 120 Hour Post-fertilization zebrafish Assay for Touch Responsive (AID 2284403)
Method: Tanguay_ZF_120hpf is a whole embryo, multiplexed endpoint assay using zebrafish larvae exposed for 120 hours post fertilization on a 96-well plate.Tanguay_ZF_120hpf_TCHR is one of one assay component(s) measured or calculated from the Tanguay_ZF_120hpf assay. It is designed to make measurements of zebrafish development as detected with brightfield microscopy of developing zebrafish embryos.Data from the assay component Tanguay_ZF_120hpf_TCHR was analyzed into 1 assay endpoints. This assay endpoint, Tanguay_ZF_120hpf_TCHR, was analyzed in the positive analysis fitting direction relative to DMSO as the negative control and baseline of activity. Using a type of morphology reporter, gain-of-signal activity can be used to understand changes in developmentals as they relate to the whole embryo. To generalize the intended target to other relatable targets, this assay endpoint is annotated to the zebrafish development intended target family, where the subfamily is embryonic functional response.
Zebrafish husbandry: Tropical 5D wild-type adult zebrafish were housed in at an approximate density of 1000 per 100 gallon tank at the Sinnhuber Aquatic Research Laboratory, Oregon State University, Corvallis, OR. Each tank was kept at standard laboratory conditions of 28C on a 14-h light/10-h dark photoperiod in fish water consisting of reverse osmosis water supplemented with a commercially available salt (Instant Ocean). Spawning funnels were placed into the tanks the night prior, and embryos were collected and staged. To increase bioavailability, the chorion was enzymatically removed using pronase (63.6mg/ml, >/= 3.5U/mg, Sigma-Aldrich: P5147) at 4 hours post fertilization (hpf) using a custom automated dechorionator.Chemical exposures: Six hpf dechorionated embryos were placed 1 embryo per well in a 96-well plate prefilled with 90 ul of EM using automated embryo placement systems (AEPS). Ten microliters of each row of dilution plate 2 was added to 2 exposure plates. The final DMSO concentration used was 0.64% (vol/vol). Thirty-two embryos were also exposed to 5uM trimethyltin chloride (positive control). Plates were sealed to prevent evaporation and foil covered to reduce light exposure and kept in a 28C incubator. Embryos were statically exposed until 120 hpf. At 24 hpf, embryos were assessed for photomotor response using a custom photomotor response analysis tool (PRAT) and for developmental toxicity endpoints (MO24: mortality at 24 hpf, DP: developmental progression, SM: spontaneous movement, and NC: notochord distortion). At 120 hpf, locomotor activity was measured using Viewpoint Zebralab and assessed for 13 endpoints. Zebrafish acquisition and analysis program (ZAAP), a custom program designed to inventory, acquire, and manage zebrafish data, was used to collect developmental endpoints as either present or absent (i.e., binary responses were recorded). If mortality occurred for an embryo (at either 24 or 120 hpf), the non-mortality endpoints were not measured.

| SMILES | outcome |
| --- | --- |
| FC(F)=C(F)C(F)(F)C(F)(F)C(F)(F)C(F)(F)C(F)(F)C(F)(F)F | inactive |
| NCC(F)(F)C(F)(F)C(F)(F)C(F)(F)F | inactive |
| OC(O)(C(F)C(O)(O)C(F)(F)F)C(F)(F)F | inactive |
| FC(F)(F)COC(OCC(F)(F)F)OCC(F)(F)F | inactive |
| FC(F)C(F)(F)COCC1CO1 (stereo not given) | inactive |
| O=S(=O)(O)CCC(F)(F)C(F)(F)C(F)(F)C(F)(F)C(F)(F)C(F)(F)F | inactive |
| FC(F)(F)C(F)(F)C(F)(F)C(F)(F)C(F)(F)C(F)(F)I | inactive |
| OCCC(F)(F)C(F)(F)C(F)(F)C(F)(F)F | inactive |
| O=C(Cl)C(F)(F)C(F)(F)C(F)(F)C(=O)Cl | inactive |
| C[Si](C)(C)C(F)(F)C(F)(F)C(F)(F)F | inactive |
